# Assay outcomes deposited in PubChem by National Center for Advancing Translational Sciences (NCATS).
# BAZ2B block – BAZ2B (human) inhibition; Q9UIF8; AlphaScreen BAZ2B-H3K14Ac peptide displacement; 360,000 compounds, 4.4% hits; Potency, µM (titrated, usually from 114 µM), most hits filed as inhibitors; note: nearly all actives have a fitted effect of over 60% in size
#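 Protein-peptide AlphaScreen: BAZ2B 50 nM, b-H3K14Ac 50 nM, 1x PBS pH 7.4 + 0.01% Tween-20. Preincubation 30 min RT; cpd 30 min RT (top 110 uM); beads 20 min RT, light-protected.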
# TDP1 inh – blocks human tyrosyl-DNA phosphodiesterase 1; AID 485290; recombinant TDP1, AlphaScreen DNA substrate cleavage; Potency, µM (series often up to 130 µM), most hits filed as inhibitors; Q9NUW8; 350,000 compounds, 0.28% hits; note: nearly all actives have a fitted effect of over 40% in size
# Target sequence (Q9NUW8 whole entry, looked up): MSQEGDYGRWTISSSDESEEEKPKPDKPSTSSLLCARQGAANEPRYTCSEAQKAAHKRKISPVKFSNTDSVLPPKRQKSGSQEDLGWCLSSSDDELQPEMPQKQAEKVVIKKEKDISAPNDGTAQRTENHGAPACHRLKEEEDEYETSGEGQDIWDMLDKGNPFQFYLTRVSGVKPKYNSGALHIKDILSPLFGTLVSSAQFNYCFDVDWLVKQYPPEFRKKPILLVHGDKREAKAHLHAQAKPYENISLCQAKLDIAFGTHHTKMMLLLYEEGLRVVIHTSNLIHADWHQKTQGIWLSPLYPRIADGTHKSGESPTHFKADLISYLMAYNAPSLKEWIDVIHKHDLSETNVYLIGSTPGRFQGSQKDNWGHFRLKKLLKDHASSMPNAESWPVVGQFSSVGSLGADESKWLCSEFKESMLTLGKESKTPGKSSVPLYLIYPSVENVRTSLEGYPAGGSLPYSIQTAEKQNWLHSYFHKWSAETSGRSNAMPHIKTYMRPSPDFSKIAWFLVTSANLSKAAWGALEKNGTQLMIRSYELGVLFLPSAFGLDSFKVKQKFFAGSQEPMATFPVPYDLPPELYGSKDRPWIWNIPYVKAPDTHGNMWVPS
#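 E. coli-derived human Tdp1, 1 nM final. Cpd preinc 15 min RT; substrate 15 nM final, 5 min RT; AS bead mix 10 ug/ml final, 10 min RT. Signal loss = tyrosine-FITC cleavage. No-enzyme wells = max signal.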
# Sfp inh – blocks B. subtilis Sfp PPTase activity | Biochemical Sfp PPTase activity, qHTS | Potency, µM, most hits filed as inhibitors | 310,000 compounds, 3.5% hits;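 note: the enzyme is Sfp with the accession as filed and its product quenches rhodamine fluorescence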
#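 After 15 min at room temperature with compound, 15 nM Sfp received 5 uM rhodamine-CoA plus 12.5 uM BHQ-2-ybbR (50 mM Hepes pH 7.6, 10 mM MgCl2). Rate came from the fluorescence difference over 30 min, ex 525/em 598 nm.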
# JMJD2A Tudor – JMJD2A Tudor domain (human) inhibition | 390,000 compounds, 4.4% hits | AID 504339 | AlphaScreen JMJD2A-Tudor / H3K4me3 peptide binding | O75164 | Potency, µM (titrated, usually from 114 µM), most hits filed as inhibitors; note: nearly all actives have a fitted effect of over 50% in size
# G9a inh – inhibitors of human histone lysine methyltransferase G9a | Q96KQ7 | G9a H3K9 monomethylation, AlphaScreen, 2 h | Potency, µM (highest dose often 102 µM), hits mostly inhibitors | 350,000 compounds, 8.8% hits | AID 504332; note: nearly all actives have a fitted effect of over 75% in size
#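 Enzyme 20 nM + cpd, 15 min RT; add b-H3K9 pep 500 nM / SAM 20 uM; 2 h RT; anti-H3K9me1 Ab 0.5 ug/mL + SA donor / anti-rabbit acceptor beads 20 ug/mL each, 10 min; AlphaScreen read.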
# HP1b chromo inh – HP1-beta chromodomain-methylated histone interaction inhibition; P83916; AlphaScreen HP1-beta / biotin-H3K9me3 peptide binding; Potency, µM (top dose mostly 114 µM), hits mostly inhibitors; 390,000 compounds, 0.56% hits; note: nearly all actives have a fitted effect of over 70% in size
#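 HP1-beta protein (50 nM final) preincubated 30 min at room temperature with biotinylated H3(1-18)K9me3 peptide (50 nM) in PBS pH 7.4, 0.01% Tween-20, then compound added for 30 min. AlphaScreen streptavidin donor/nickel chelate acceptor beads (10 ug/mL final), 30 min dark, luminescence read.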
# A number is an active result; 0 = inactive; ? = inconclusive; - = not tested or not shown; [ ] = another dose, or the depositor's remark. Only some compounds are listed: those with a hit (about 12% of all), similar ones and a draw of the others. Calls come from the whole dose curve; as a rule, active = well fitted curve in the direction sought with a large enough effect; inconclusive = small, poorly fitted or top-dose-only effect, or another doubt; inactive = no such curve, though single readings can be large; an effect the other way counts as inactive or inconclusive.
SMILES,BAZ2B block,TDP1 inh,Sfp inh,JMJD2A Tudor,G9a inh,HP1b chromo inh
CC1CCN(S(=O)(=O)c2cccc(S(=O)(=O)N3CCOCC3)c2)CC1,0,0,0,0,0,0
COc1ccc(CNC(=O)C(C)OC(=O)CCN2C(=O)C3CC=CCC3C2=O)cc1 (stereo unspecified),0,0,-,0,0,0
CCCCc1nnc(NC(=O)CCS(=O)(=O)c2ccc(Cl)cc2)s1,0,0,-,0,0[12.7 µM],0
C/C(=N\Nc1cccc([N+](=O)[O-])c1)c1cc2ccccc2o1,0,0,0,0,0,0
COc1cc(C(=S)N2CCC(Cc3ccccc3)CC2)ccc1OCC(N)=O,0,-,0,0,0[2.33 µM],0
COc1ccc(NC(=O)CN2C(=O)C(=O)c3ccccc32)c(OC)c1,0,0,-,0,0,0
CC(C)(C)c1ccc(NC(=O)COC(=O)c2ccc3ncsc3c2)cc1,0,0,-,0,0[12.7 µM],0
C/C=C/Cn1c(SCc2ccccc2)nc2c1c(=O)[nH]c(=O)n2C,0,0,?,0,35µM,0
CCOc1ccc(CNc2ccc(S(N)(=O)=O)cc2)cc1,0,0,0,0,0,0
Cn1sc(=O)n(Cc2ccccc2)c1=O,-,0,0.141µM,-,-,-
O=c1[nH][nH]c(=O)c2c(NS(=O)(=O)c3ccccc3)cccc12,0,0,0,44.7µM,0,0
CCOC(=O)C1CCN(S(=O)(=O)c2c(Cl)ccc3nonc23)CC1,0,0,0,-,50µM,-
Cc1cc(C)c(C)c(OCCCCn2cnc3ccccc3c2=O)c1,0,0,0,0,0,0
Cc1ccc(-n2ncc(C(=O)NCc3ccco3)c2C2CCN(C(=O)OC(C)(C)C)CC2)cc1,0,0,-,0,?,0
COc1ccc(C(=O)c2sc3nc4c(c(C(F)(F)F)c3c2N)CN(C(C)=O)CC4)cc1OC,0,0,-,?,0,0
O=C(COC(=O)CCc1nc2ccccc2s1)NC(=O)NCc1ccco1,50µM,0,0,0,0,0
CC(C)(C)C1CCc2c(sc(NC(=O)CSc3ncn[nH]3)c2C#N)C1 (stereo unspecified),0,0,?,0,25µM,0
COc1ccc(OC)c(N2Cc3cc(C)c(C)cc3C2)c1,?,0,0,?,13µM,0
CCOC(=O)c1c(N)sn(-c2ccccc2C)c1=S,?,0,18µM,56µM,5.6µM,0
O=C(CSc1ccccc1F)NC(=O)NCc1ccco1,39.8µM,0,44.7µM,0,0,0
O=C(/C=C\c1ccc(-c2cccc([N+](=O)[O-])c2)o1)N1CCOCC1,?,0,20µM,0,32µM,0
COc1ccc(-c2cn3c(n2)sc2cc(C(=O)N4CCCCC4)ccc23)cc1,0,0,-,0,0,0
C(=N\N1CCN(Cc2ccccc2)CC1)/c1cccnc1,0,0,0,0,?,0
Cc1oc(-c2ccccc2)[n+]([O-])c1C,0,0,0,0,-,0
CSCC[C@H](NC(=O)N1CCn2c1nc1ccccc12)C(=O)NCc1ccco1,?,0,0,45µM,79µM,?
SMILES,BAZ2B block,TDP1 inh,Sfp inh,JMJD2A Tudor,G9a inh,HP1b chromo inh
CCN(CC)S(=O)(=O)c1ccc(NN=C2CCN(C)CC2)c([N+](=O)[O-])c1,-,0,0,?,35.5µM,?
CS(=O)(=O)Nc1c(O)ccc2c1CCCC2C1=NCCN1 (stereo unspecified),-,0,0,-,0,-
CN1CCN(Cc2c(C#N)c3ccccc3n2C)CC1,0,0,0,0,0,0
CCN(CC)c1ccc(NC(=O)COCc2cc(-c3ccc4c(c3)OCO4)on2)c(C)c1,22µM,0,-,20µM,4.5µM,?
COc1ccc(-c2cc(C(=O)Nc3cc(C)n(Cc4ccc(Cl)cc4)n3)no2)cc1OC,0,0,70.8µM,0,0,0
Cc1cc(Br)c(S(=O)(=O)NCc2ccncc2)cc1C,0,0,0,0,?,0
CC1(C)Oc2ccc3ccc(=O)oc3c2/C(=C/NNC(N)=S)C1=O,50.1µM,-,0,?,7.08µM,0
CCOC(=O)C1=C(COC(=O)/C=C/c2ccc([N+](=O)[O-])cc2)NC(=O)NC1C (stereo unspecified),0,0,-,0,0[12.7 µM],0
Cn1c(=O)cc(N2CCN(C(=O)c3ccco3)CC2)[nH]c1=O,0,-,0,0,-,0
COc1ccc(CNC2CC(C)N(C)CC2C)cc1OC (stereo unspecified),0,-,0,0,0,0
COc1ccc(C(=O)CSc2nc(C)cc(=O)[nH]2)cc1,0,0,0,0,25.1µM,0
CC(C)[C@H](NC(=O)OCc1ccccc1)C(=O)OCC(=O)NCc1ccco1,-,-,-,?,-,0
CCS(=O)(=O)c1ncc(N(Cc2ccco2)Cc2ccccc2F)c(C(=O)Nc2cccc(Cl)c2)n1,0,0,-,0,0,0
Cc1cc(N/N=C/c2ccc(F)cc2)nc(NCc2ccccc2)n1,0,-,15.8µM,0,-,0
CCC(=O)Nc1sc(Cc2ccc3c(c2)OCO3)c(C)c1C(N)=O,0,0,40µM,0,10µM,0
FC(F)(F)c1ccc(C2Nc3cccc4cccc(c34)N2)cc1,40µM,0,0,?,35µM,0
CCOc1cc(C(=S)N2CCCC2)ccc1O,0,-,35.5µM,0,-,?
CNC(=S)Nc1cccc(S(=O)(=O)NC2=NCCC2)c1,-,0,0,0,50µM,0
COc1cc2[nH]c(=S)n(NC(=O)CC(C)C)c(=O)c2cc1OC,?,0,?,3.5µM,4µM,0
CC(=O)c1ccc(NCC(=O)N2CCN(c3ccccc3)CC2)cc1,0,0,0,0,14.1µM,0
O=C1CC(SCc2nc3ccccc3[nH]2)C(=O)N1c1cccc(Cl)c1 (stereo unspecified),0,-,0,0,18µM,0
COc1cccc(NC(=O)COC(=O)c2sccc2C)c1,-,0,-,0,-,0
CCN(CC)C(=O)CSc1nc(-c2ccc(C)cc2)nc2c1Cc1c(CO)cnc(C)c1O2,45µM,0,-,?,14µM,0
Cc1cc(C(=O)COC(=O)c2ccccc2O)c(C)n1CC1CCCO1 (stereo unspecified),?,0,-,?,0,0
CCCCC(=O)Nc1ccc(C(=O)NNC(=O)CCCOc2ccc(Cl)cc2Cl)cc1,0,0,0,0,50µM,0
SMILES,BAZ2B block,TDP1 inh,Sfp inh,JMJD2A Tudor,G9a inh,HP1b chromo inh
CCOc1ccc(C(=O)NNC(=O)CCNC(=O)c2ccco2)cc1OC,0,0,-,0,0,0
Cc1nc(CCN2C(=O)c3ccccc3C2=O)n[nH]1,?,0,0,25µM,?,0
O=C(CN1C(=O)NC2(CCc3ccccc32)C1=O)Nc1ccccc1C(F)(F)F (stereo unspecified),0,0,-,0,?,0
CC(C)(C)C(=O)NC(=S)Nc1ccc(Cc2ccncc2)cc1,0,0,0,?,35µM,0
CN(C)c1ccc(/C=N/Nc2cccc(C(=O)O)c2)cc1,?,-,0,?,7.94µM,0
COC(=O)C1=C(O)/C(=C\c2sccc2C)N=C1C,0,0,0,0,0,0
Cc1ccccc1OCC(=O)Nc1ccccc1-c1ccccc1NC(=O)COc1ccccc1C,0,0,0,0,50µM,0
O=C(O)COc1ccccc1/C=C1\SC(=S)N(NC(=O)c2ccccc2O)C1=O,14µM,0,-,3.2µM,0[2.33 µM],0
CC(=O)Nc1ccc([C@H]2[C@H](C)CC[C@H]3C(=O)N4[C@@H](CC[C@@H](C)[C@@H]4c4ccc(NC(C)=O)cc4)C(=O)N32)cc1,56µM,0,0,-,?,-
